Bioassay records: PubChem BioAssay, National Center for Advancing Translational Sciences (NCATS)
Six1-Eya2 blk: Six1/Eya2 interaction inhibition; 360,000 compounds, 0.56% hits; AID 651725; Q15475+O00167; AlphaScreen GST-Six1/His-Eya2 binding, biochemical; hits give low values; activity change, % (concentration not given with the values); in the data active means activity change below about -65%; inconclusive means mostly about -30% to -63%; further: on the % scale 0 is the no-effect control and ±100 the full control effect
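AlphaScreen with GST-Six1 and His-Eya2 (5X mix: 250 nM and 500 nM), glutathione donor and nickel acceptor beads; buffer 50 mM Tris pH 8.0, 300 mM NaCl, 1 mM TCEP; 1 h at 37 C in the dark.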
G9a inh: G9a (human) methyltransferase inhibition | Q96KQ7 | G9a H3K9 monomethylation, AlphaScreen, 2 h | Potency, µM (series often up to 102 µM), for the others: at the top dose activity, negative = inhibition, most hits filed as inhibitors | 350,000 compounds, 8.8% hits | AID 504332; further: potency means the concentration at half of the fitted maximal effect; on the % scale 0 is the no-effect control and ±100 the full control effect; nearly all actives have a fitted effect of over 75% in size
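Quantitative HTS format: methyltransferase activity on a biotin-tagged H3K9 peptide is measured by AlphaScreen, using a rabbit anti-monomethyl-H3K9 antibody with streptavidin donor and anti-IgG acceptor beads. Final levels are 20 nM enzyme, 500 nM peptide, 20 uM SAM; 2 h RT.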
JMJD2A Tudor inh: inhibitors of human JMJD2A Tudor domain; O75164; AlphaScreen JMJD2A-Tudor / H3K4me3 peptide binding; Potency, µM (titrated, usually from 114 µM), for inactives: top-dose activity change, negative = inhibition, actives largely listed as inhibitors; 390,000 compounds, 4.4% hits; further: potency means the concentration at half of the fitted maximal effect; on the % scale 0 is the no-effect control and ±100 the full control effect; nearly all actives have a fitted effect of over 50% in size
HP1b binding inh: blocks HP1-beta chromodomain binding to methylated histone tails. P83916. AlphaScreen HP1-beta / biotin-H3K9me3 peptide binding. Potency, µM (doses to about 114 µM), for inactives: at the top dose activity change, negative = inhibition, most hits filed as inhibitors. 390,000 compounds, 0.56% hits; further: potency means the concentration at half of the fitted maximal effect; nearly all actives have a fitted effect of over 70% in size
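Compound inhibition of the preformed complex between 50 nM HP1-beta and 50 nM biotinylated H3K9me3 peptide was read by AlphaScreen. Buffer was PBS pH 7.4 with 0.01% Tween-20. Incubations ran 30 min at room temperature, with 10 ug/mL donor/acceptor beads.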
CtBP-E1A blk: CtBP/E1A binding inhibition; AlphaScreen GST-E1A/His-CtBP binding, 1536-well; hits give low values; activity change, % (no concentration beside the values); 340,000 compounds, 0.49% hits; AID 651724; in the data active means activity change below about -65%; inconclusive means mostly about -30% to -63%; further: on the % scale 0 is the no-effect control and ±100 the full control effect
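Steps: dispense buffer (Tris pH 8.0, NaCl 300 mM, TCEP 1 mM, BSA, Tween 20); add 5X protein mix (GST-E1A, His-CtBP, 125 nM each); pin 23 nL compound; 2 h at 37 °C, dark; add 5X beads (50 ug/mL); 1 h; read.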
BAZ2B block: inhibitors of human BAZ2B bromodomain | Q9UIF8 | Potency, µM (highest dose often 114 µM), for inactives: at the top dose activity change, negative = inhibition, hits mostly inhibitors | AlphaScreen BAZ2B-H3K14Ac peptide displacement | AID 504333 | 360,000 compounds, 4.4% hits; further: potency means the concentration at half of the fitted maximal effect; on the % scale 0 is the no-effect control and ±100 the full control effect; nearly all actives have a fitted effect of over 60% in size
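BAZ2B 50 nM plus b-H3(5-23)K14Ac 50 nM, PBS pH 7.4/0.01% Tween-20, 30 min RT; compound added (max 110 uM), 30 min RT; streptavidin donor/Ni-chelate acceptor beads 10 ug/mL final, 20 min dark; AlphaScreen read.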
Active calls of the source: *; ? = inconclusive; nt = not tested or not shown; [ ] = dose if it differs, or a comment. In the library only some 10% were active in any assay of this set; here they are far more common. Unless noted, the call rests on the fitted dose curve; in most records, active means well fitted inhibition curve with a large enough effect; inconclusive means small, poorly fitted or top-dose-only effect; inactive means no such curve, though single readings can be large or run the other way.

SMILES	Six1-Eya2 blk	G9a inh	JMJD2A Tudor inh	HP1b binding inh	CtBP-E1A blk	BAZ2B block
S=c1[nH]nc(-c2ccc3c(c2)OCO3)n1-c1ccccc1	-13	1.6µM*	5µM*	-14%	24	-3%
CC(C)NCC#CCOc1ccc(Cl)cc1	4	7.9µM*	45µM*	24%	nt	?
CCOc1ccccc1NC(=O)Cn1c(=O)n(CCC(C)C)c(=O)c2cccnc21	nt	12%[59 µM]	-14%	18%	nt	1%
Cc1ccc(CN2CCSc3ccc(C(=O)NCc4ccccn4)cc32)cc1	-15	40µM*	?	-6%	-29	?
Nc1nc(SCC(=O)N2N=C3/C(=C/c4ccco4)CCCC3C2c2ccco2)n[nH]1 (centres undefined)	-22	?	-33%	-8%	-15	50µM*
COc1ccc(NC(=O)CCS(=O)(=O)c2ccccc2)c(OC)c1	1	-2%[59 µM]	-18%	6%	9	4%
Cc1[nH]c2ccc(-c3n[nH]c(=S)n3-c3ccccc3)cc2c1C	-13	1.6µM*	56µM*	?	-19	-10%
CCOC(=O)CN1NC2(CCCC(C)C2)NC1=S (centres undefined)	3	10µM*	50µM*	38%	1	-4%
O=C(CSc1nc2ccccc2c(=O)n1CCC(=O)NC1CCCCC1)Nc1ccccc1Cl	nt	4%[59 µM]	-16%	-8%	nt	1%
Nc1ccc2nc(SCC(=O)N3CCOCC3)sc2c1	21	0%	-8%	31%	19	-1%
Cc1ccc(OCCCCCN2CCOCC2)cc1	-1	23%[59 µM]	-2%	23%	6	-1%
Cc1cc(N2CCN(c3ccccc3)CC2)nc(NCc2ccccc2)n1	-4	?	-21%	-17%	-9	?
COC(=O)c1ccc(-c2ccco2)n1Cc1cc(C)ccc1C	-6	-3%	-21%	5%	-4	-1%
Cc1ccc(-c2cc(C(=O)N(C)CC(=O)Nc3ccccc3Br)c3ccccc3n2)o1	3	8.9µM*	?	0%	-1	-1%
CC(=C/C(=O)O)/C=C/c1ccc(Cl)o1	-27	11µM*	-8%[11.4 µM]	71µM*	0	50µM*
CC1CN(Cc2ccccn2)CCC1=O (centres undefined)	1	7.9µM*	-4%	13%	3	-15%
Cc1nc(CN2CCCCC2)c(O)c(=O)[nH]1	-7	nt	25µM*	-16%	-5	nt
CCc1ccc(OC(=O)/C=C/c2ccco2)cc1	22	nt	80%	-20%	7	?
C/C(O)=C(\C#N)c1nnc2n1CCCCC2	6	10µM*	?	9%	11	56µM*
CCn1c(SCC(N)=O)nnc1-c1ccco1	6	9%	-7%	12%	-1	10%
CCCS(=O)(=O)c1c(S(=O)(=O)CCC)c2c(C)cccn2c1C(=O)OC	-3	32µM*	?	-16%	-11	7%[57.1 µM]
COc1cccc(-c2nn(C)c3sc(C(=O)NCCc4cccc(C)c4)cc23)c1	nt	-1%[59 µM]	-12%	28%	nt	nt
CCN1CCN(CCCNC(=O)c2ccc(/C=C3/Sc4ccccc4N(Cc4ccccc4F)C3=O)cc2)CC1	-1	?	40µM*	-3%	-6	?
O=C1c2ccccc2C(=O)N1CCSc1n[nH]c(=S)s1	-2	1.3µM*	18µM*	?	1	?
Cc1ccc(-n2nc3cc(C)c(N)cc3n2)cc1	14	1.6µM*	-20%	3%	10	?
CC1=Nc2cc(C(=O)NC(C)C)ccc2Sc2ccc(C)cc21	nt	-52%[59 µM]	-34%	21%	nt	-38%
